Assay outcomes (PubChem)
HP1b chromo inh = blocks HP1-beta chromodomain binding to methylated histone tails | AlphaScreen HP1-beta / biotin-H3K9me3 peptide binding | Potency, µM (series often up to 114 µM), inactives show top-dose activity change, negative = inhibition, most hits filed as inhibitors | P83916 | 390,000 compounds, 0.56% hits | AID 540317; note: nearly all actives have a fitted effect of over 70% in size
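HP1-beta protein (50 nM final) preincubated 30 min at room temperature with biotinylated H3(1-18)K9me3 peptide (50 nM) in PBS pH 7.4, 0.01% Tween-20, then compound added for 30 min. AlphaScreen streptavidin donor/nickel chelate acceptor beads (10 ug/mL final), 30 min dark, luminescence read.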
Sfp inh = blocks B. subtilis Sfp PPTase activity; AID 1490; 310,000 compounds, 3.5% hits; Biochemical Sfp PPTase activity, qHTS; Potency, µM, for inactives: largest response in the series, negative = inhibition, most hits filed as inhibitors;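 note: the enzyme is Sfp with the accession as filed and its product quenches rhodamine fluorescence; 0% = enzyme reaction without inhibitor and -100% = no enzyme wells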
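Fluorescence-quenching assay with 15 nM Sfp, 5 uM rhodamine-CoA and 12.5 uM BHQ-2-labelled ybbR peptide in pH 7.6 Hepes/MgCl2 buffer. Enzyme was pre-incubated with compound for 15 min at room temperature. Rate was taken from the 30-min fluorescence change (525/598 nm).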
BAZ2B block = inhibitors of human BAZ2B bromodomain. Q9UIF8. AlphaScreen BAZ2B-H3K14Ac peptide displacement. Potency, µM (series often up to 114 µM), for inactives: at the top dose activity change, negative = inhibition, actives largely listed as inhibitors. 360,000 compounds, 4.4% hits. AID 504333; note: % is set by controls: 0 for no effect and ±100 for the full control effect; nearly all actives have a fitted effect of over 60% in size
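AlphaScreen displacement of biotin-H3(5-23)K14Ac peptide (50 nM final) from BAZ2B (50 nM final) in PBS pH 7.4, 0.01% Tween-20; complex preformed 30 min RT, then compounds (top 110 uM) 30 min RT, beads 20 min dark.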
G9a block = inhibitors of human histone lysine methyltransferase G9a | Q96KQ7 | G9a H3K9 monomethylation, AlphaScreen, 2 h | Potency, µM (titrated, usually from 102 µM), for the others: at the highest dose activity, negative = inhibition, actives largely listed as inhibitors | 350,000 compounds, 8.8% hits; note: % is set by controls: 0 for no effect and ±100 for the full control effect; nearly all actives have a fitted effect of over 75% in size
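Readings reflect AlphaScreen signal from monomethyl-H3K9 antibody detection. HMT at 20 nM; substrate b-H3K9 500 nM; cofactor SAM 20 uM; 2 h RT reaction; compounds tested as titrations in qHTS with 15 min preincubation.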
JMJD2A Tudor = inhibitors of human JMJD2A Tudor domain | O75164 | AlphaScreen JMJD2A-Tudor / H3K4me3 peptide binding | Potency, µM (series often up to 114 µM), inactives show at the top dose activity change, negative = inhibition, usual class: inhibitors | 390,000 compounds, 4.4% hits | AID 504339; note: % is set by controls: 0 for no effect and ±100 for the full control effect; nearly all actives have a fitted effect of over 50% in size
L3MBTL1 inh = blocks human L3MBTL1; Q9Y468; AlphaScreen L3MBTL1–H3K9me1 peptide binding; Potency, µM (top dose mostly 57.1 µM), without a hit: at the highest dose activity, negative = inhibition, most hits filed as inhibitors; 230,000 compounds, 0.66% hits; AID 485360; note: % is set by controls: 0 for no effect and ±100 for the full control effect; nearly all actives have a fitted effect of over 60% in size
Target sequence (Q9Y468 whole entry, looked up): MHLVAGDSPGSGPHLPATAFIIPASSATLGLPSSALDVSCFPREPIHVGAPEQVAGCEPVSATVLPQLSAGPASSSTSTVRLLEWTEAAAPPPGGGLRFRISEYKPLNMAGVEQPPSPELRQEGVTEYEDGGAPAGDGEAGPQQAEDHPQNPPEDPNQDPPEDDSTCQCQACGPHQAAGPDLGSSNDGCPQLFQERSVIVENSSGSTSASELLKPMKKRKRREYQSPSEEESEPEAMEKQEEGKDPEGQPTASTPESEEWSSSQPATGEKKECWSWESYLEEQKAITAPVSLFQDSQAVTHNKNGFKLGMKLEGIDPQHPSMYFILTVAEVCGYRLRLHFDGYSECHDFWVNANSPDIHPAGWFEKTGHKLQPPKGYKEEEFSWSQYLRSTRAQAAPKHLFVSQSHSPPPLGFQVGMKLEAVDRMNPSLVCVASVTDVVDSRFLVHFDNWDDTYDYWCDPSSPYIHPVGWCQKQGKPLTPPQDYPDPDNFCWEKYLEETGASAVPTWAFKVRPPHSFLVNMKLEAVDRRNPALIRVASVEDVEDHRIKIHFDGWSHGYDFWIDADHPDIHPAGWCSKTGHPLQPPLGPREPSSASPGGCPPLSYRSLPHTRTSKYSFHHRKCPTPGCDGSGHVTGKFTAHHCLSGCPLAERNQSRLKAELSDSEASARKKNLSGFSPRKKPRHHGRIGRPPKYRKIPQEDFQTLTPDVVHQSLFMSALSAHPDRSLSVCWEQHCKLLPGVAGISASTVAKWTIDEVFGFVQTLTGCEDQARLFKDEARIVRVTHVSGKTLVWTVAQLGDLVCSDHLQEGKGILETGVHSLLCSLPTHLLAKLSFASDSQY
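First, the protein-peptide complex forms for 30 min at room temperature (L3MBTL1 50 nM, biotinylated H3K9me1 peptide 75 nM). Next, compounds are pin-transferred and incubated 30 min. Finally, AlphaScreen beads are added and read after 30 min.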
* hit, by the source's call; ? = inconclusive; . = no result given; ! = not active in a repeat; [ ] = dose if it differs, or a comment. Only some compounds are listed: those with a hit (about 12% of all), similar ones and a draw of the others. Calls come from the whole dose curve; as a rule, active = well fitted curve in the direction sought with a large enough effect; inconclusive = small, poorly fitted or top-dose-only effect, or another doubt; inactive = no such curve, though single readings can be large; an effect the other way counts as inactive or inconclusive. Potency is the fitted concentration of half-maximal effect.

SMILES	HP1b chromo inh	Sfp inh	BAZ2B block	G9a block	JMJD2A Tudor	L3MBTL1 inh
Nc1cc(=O)[nH]c(SCC(=O)c2ccc(O)cc2O)n1	54.3%	5.6%	1.5%	18.3%[2.33 µM]	-9.1%	.
Cc1ccc(C(=O)N/C(=C/C=C\c2ccccc2)C(=O)NCc2ccco2)cc1	3.7%	-16.3%	-36.7%	44.7µM*	-27.2%	-12.4%
COc1ccc(/C=N\NC(=O)c2cc(O)c(O)c(O)c2)cc1COc1ccc(C(=O)OCC(C)C)cc1	-7.1%	?	56.2µM*	22.4µM*	?	.
N#Cc1cccc(-c2cncnc2NCc2cccnc2)c1	.	-1.6%	.	13.3%[0.501 µM]	.	.
Cc1cc(-c2nnc(SCC(=O)Nc3nccs3)o2)no1	24.0%	7.2%	20µM*	36.3%[12.7 µM]	39.8µM*	.
O=C1CCCC=C1[C@@H](O)CCOCc1ccccc1	.	0.8%	.	.	.	.
CCN(CC)CCC(=O)N1c2ccccc2Sc2ccc(C(F)(F)F)cc21	.	1.6%	.	-8.1%[12.7 µM]	.	.
COC(=O)[C@@]1(Cc2ccc(F)cc2)[C@H]2c3cc(C(=O)N(C)C)n(Cc4ccc(OC)c(OC)c4)c3C[C@H]2CN1C(=O)c1ccccc1	-14.4%	-14.7%	?	50.1µM*	?	-7.7%
Cc1ccc(S(=O)(=O)Cn2nnnc2CN2CCOCC2)cc1	51.4%	13.1%	-33.5%	-9.9%[59 µM]	-9.6%	-5.8%
Cc1ccc(NC(=O)CSc2nnc3ccc4ccccc4n23)cc1	72.8%	.	31.8%	-6.3%[59 µM]	?	.
CSc1ccccc1NC(=O)c1ccc([N+](=O)[O-])cc1	?	56.2µM*	?	31.6µM*	-32.9%	-11.9%
Cc1cc(C)c(C(=O)Cn2cnc3cc([N+](=O)[O-])ccc3c2=O)cc1C	3.2%	11.8%	-16.8%	?	-30.1%	3.0%
Cc1c2cccn2cc[n+]1C	4.1%	-3.7%	-2.3%	14.1µM*	44.7µM*	-5.3%
COCCCN1CN=C(Nc2nc3ccccc3o2)NC1	2.8%	-25.4%	-5.0%	?	12.6µM*	10.9%
O=C(Nc1ccc2c(c1)OCO2)Nc1ccccc1F	20.1%	11.4%	-11.2%	17.2%	7.1%	.
COc1ccc(Oc2ncc3nc(-c4cccs4)c(=O)n(Cc4cccc(OC)c4)c3n2)cc1	.	6.2%	.	2.1%[12.7 µM]	.	.
Cc1ccc(N(Cc2ccccc2)C(=O)c2ccc(F)c(S(=O)(=O)N3CCOCC3)c2)cc1	-0.7%	.	-4.1%	44.7µM*	-17.1%	-11.2%
O=C1[C@H]2[C@H]3[C@H](O)[C@H](O)C/C(=N/OC[C@@H](O)COCc4ccco4)[C@H]3CC[C@@H]2C(=O)N1C[C@@H]1CCCO1	.	-9.8%	.	.	.	.
COc1ccc(NC(=O)C(CCSC)N2C(=O)c3ccccc3C2=O)cc1 (configuration not stated)	-12.1%	50.1µM*	16.6%	?	-14.4%	.
Cc1nc2ccccn2c1C(=O)N/N=C/c1ccc(CNC(=O)C(=O)Nc2ccccc2)o1	13.8%	5.1%	-23.5%	7.6%[59 µM]	-23.6%	-19.1%
CSCCC(NC(=O)/C(=C\c1ccco1)NC(=O)c1ccco1)C(=O)O (configuration not stated)	29.3%	-21.0%	-5.6%	?	-15.4%	?
C=CC(C1=CC(=O)C(OC)=C(OC)C1=O)c1ccccc1 (configuration not stated)	.	1.78µM*	.	.	.	.
CN(C(=S)NCCN1CCOCC1)C(c1ccccc1)c1ccccc1	?	-24.8%	50.1µM*	20µM*	10µM*	-3.9%
O=C(Cc1ccccc1Cl)Nc1cc(S(=O)(=O)N2CCOCC2)ccc1N1CCOCC1	17.3%	.	17.0%	3.55µM*	-15.8%	0.9%
CCOc1cc(/C=C/C(=O)OCC(=O)NCc2ccco2)cc(Cl)c1OC	-14.1%	.	?	50.1µM*	?	?
SMILES	HP1b chromo inh	Sfp inh	BAZ2B block	G9a block	JMJD2A Tudor	L3MBTL1 inh
COc1ccc(N(CC(=O)NCc2ccco2)S(C)(=O)=O)cc1	25.8%	9.0%	-1.9%	?	-11.0%	0.8%
Clc1ccccc1-c1nccc(NCc2cccs2)n1	.	7.1%	.	8.8%[0.501 µM]	.	.
CC1CCCCN1Cc1c(O)ccc2c(=O)c(-c3ccc(Cl)cc3)coc12 (configuration not stated)	28.9%	11.7%	-2.5%	9.2%	79.4µM*!	.
CCOC(=O)Cc1c(C)nc(N)[nH]c1=O	8.9%	20.4%	1.2%	18.3%	4.4%	-5.3%
COc1ccc2cc(C(c3nnnn3Cc3ccccc3)N3CCCCCC3)c(=O)[nH]c2c1 (configuration not stated)	28.9%	?	-1.5%	12.6µM*	-16.9%	-6.8%
CC(=O)O[C@H]1Cc2ccccc2N(C(N)=O)c2ccccc21	.	5.4%	.	2.4%[59 µM]	.	.
Oc1c(Cl)cc(Cl)cc1C=Nc1ccccc1N1CCCC1	.	-6.5%	44.7µM*	10µM*	.	-15.1%
Cc1cccc(OCCn2c(SCC(N)=O)nc3ccccc32)c1	57.5%	.	20.4%	10.6%[59 µM]	-25.8%	.
Oc1ccc(Br)cc1-c1n[nH]c(=S)n1Cc1ccccc1	16.3%	-15.2%	-23.2%	6.31µM*	?	.
Brc1ccc(CSc2nnc(-c3ccccn3)n2Cc2ccco2)cc1	26.4%	-25.0%	?	50.1µM*	-32.9%	-13.1%
